Inconclusive results are not listed. Activity calls are given as the source filed them. The call rests on the fitted dose curve; in most records, active means well fitted cell-killing curve with a large enough effect; inconclusive means small, poorly fitted or top-dose-only effect; inactive means flat fitted curve, though single readings scatter.

A short description of experiment [1]: Cell Viability - LYMP2-010 (AID 981).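 Further: cells exposed to compound for 24 hours at 37 °C; nearly all actives have a fitted effect of over 55% in size.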 Further: potency means the concentration at half of the fitted maximal effect. In a few lines: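 Human lymphoblastoid LYMP2-010 cells (2500/well) treated 24 h at 37 C in complete medium; viability read as intracellular ATP by CellTiter-Glo luminescence. AC50 from Hill fits of concentration-response data; tetraoctylammonium bromide positive control.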
Experiment [2] can be described thus: Cell Viability - LYMP2-012 (AID 982).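 Further: cellular ATP by luciferase luminescence where a drop means cytotoxicity; cells exposed to compound for one day before reading; nearly all actives have a fitted effect of over 55% in size.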 Further: potency means the concentration at half of the fitted maximal effect.
A short description of experiment [3]: Cell Viability - LYMP2-014 (AID 983). Further: nearly all actives have a fitted effect of over 50% in size. Further: potency means the concentration at half of the fitted maximal effect. A digest of the protocol:
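LYMP2-014 human lymphoblastoid cells, 2500/well, treated 24 h at 37 C in complete medium; viability by CellTiter-Glo ATP luminescence after 30 min at room temperature. AC50 from Hill fits of qHTS concentration-response; tetraoctylammonium bromide positive control.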

The nature of experiment [4]: Cell Viability - LYMP2-016 (AID 984).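 Further: cells exposed to compound for 24 hours at 37 °C; nearly all actives have a fitted effect of over 55% in size.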 Further: potency means the concentration at half of the fitted maximal effect. In a few lines:
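qHTS, 1536-well: 2500 LYMP2-016 cells/well, 5 hr 37 C, compound added, 24 hr 37 C, CellTiter-Glo 30 min RT, luminescence. Tetraoctylammonium bromide positive control. AC50 via Hill fit.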

Experiment [5] in a line: Cell Viability - LYMP2-021 (AID 974).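 Further: compound exposure lasts 24 hours at 37 °C; nearly all actives have a fitted effect of over 55% in size.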 Further: potency means the concentration at half of the fitted maximal effect. In a few lines:
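Human lymphoblastoid LYMP2-021 cells, 2500/well in complete medium, treated 24 hours at 37 C. Intracellular ATP by CellTiter-Glo luminescence (30 min, RT); AC50 from Hill fits of concentration-response.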

Experiment [6] is described as follows: Cell Viability - LYMP2-023 (AID 975). Further: potency means the concentration at half of the fitted maximal effect. In a few lines: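 LYMP2-023 human lymphoblastoid cells, 2500/well, preincubated 5 hr at 37 C, then compound-treated 24 hr at 37 C in complete medium. CellTiter-Glo luminescence (ATP) after 30 min at room temperature; AC50 from Hill-equation fits; tetraoctylammonium bromide positive control.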
Experiment [7] is described as follows: Cell Viability - LYMP2-025 (AID 976). Further: series mostly up to about 92 µM. In a few lines:
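Human lymphoblastoid LYMP2-025 cells, 2500/well, exposed 24 h at 37 C in complete medium in 1536-well qHTS. Viability as cellular ATP by CellTiter-Glo luminescence; AC50 from Hill fits of concentration-response data.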

A short description of experiment [8]: Cell Viability - LYMP2-006 (AID 978).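 Further: cells exposed to compound for 24 hours; nearly all actives have a fitted effect of over 60% in size.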 Further: potency means the concentration at half of the fitted maximal effect. A digest of the protocol:
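qHTS, 1536-well; 2500 cells/well, 5 hr 37 C; cpd 24 hr 37 C; CellTiter-Glo 30 min RT; luminescence. Tetraoctylammonium bromide pos. ctrl. AC50 via Hill eqn.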

Experiment [9] in a line: Cell Viability - LYMP2-007 (AID 979).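 Further: cells exposed to compound for 24 h before reading; nearly all actives have a fitted effect of over 60% in size.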 Further: potency means the concentration at half of the fitted maximal effect. In a few lines:
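Human lymphoblastoid LYMP2-007 cells (2500/well) preincubated 5 h at 37 C, then treated 24 h at 37 C in complete medium. Viability by CellTiter-Glo ATP luminescence after 30 min at room temperature; AC50 from Hill fits.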

Experiment [10] in a line: Cell Viability - LYMP2-008 (AID 980). Further: nearly all actives have a fitted effect of over 60% in size. Further: potency means the concentration at half of the fitted maximal effect. In a few lines: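 LYMP2-008 lymphoblastoid cells (2500/well) plated 5 h, then treated 24 h at 37 C in complete medium. Viability read as intracellular ATP by CellTiter-Glo luminescence after 30 min at room temperature; AC50 from Hill fits.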

On to `O=C(O)c1cc(O)c2c(c1)C(=O)c1cccc(O)c1C2=O`, for which the Potency result in experiment [1], in experiment [2], in experiment [3] and in experiment [4] was “inactive” in each case.

Turning to `CC(=O)O[C@]1(C(C)=O)CC[C@H]2[C@@H]3C=C(Cl)C4=CC(=O)[C@@H]5C[C@@H]5[C@]4(C)[C@H]3CC[C@@]21C`, the Potency entry in experiment [5], in [6], in [8], in [9], in experiment [10] and in experiment [1] was “inactive” throughout. Further, the Potency entry in experiment [2], in experiment [3] and in experiment [4] was “inactive” in each case. Besides, in experiment [7], the molecule was classed as inactive.

Turning to `CN(C)CCC(c1ccccc1)c1ccccn1` (configuration not stated), the Potency result in [5], in experiment [6], in [8], in experiment [9], in [10] and in [1] was “inactive” throughout. Also, the Potency result in experiment [2], in experiment [3] and in experiment [4] was “inactive” in each case. For the same molecule, the molecule was called inactive in experiment [7].

For `O=c1[nH]cnc2c1ncn2[C@H]1CC[C@@H](CO)O1`, the Potency result in experiment [5], in [6], in [8], in [9], in experiment [10] and in experiment [1] was “inactive” throughout. Moreover, the Potency entry in experiment [2], in experiment [3] and in [4] was “inactive” each time. The molecule was classed as inactive in experiment [7].

In the case of `CCn1cc(C(=O)O)c(=O)c2ccc(C)nc21`, the Potency entry in experiment [5], in experiment [6], in [8], in [9], in [10] and in experiment [1] was “inactive” in each case. Further, the Potency entry in experiment [2], in experiment [3] and in experiment [4] was “inactive” in each case. Besides, the result in experiment [7] was inactive.

As to `O=c1c(O)c(-c2ccc(O)cc2)oc2cc(O)cc(O)c12`, the Potency entry in experiment [5], in experiment [6], in experiment [8], in experiment [9], in experiment [10] and in experiment [1] was “inactive” in each case. In addition, the Potency entry in experiment [2], in [3] and in experiment [4] was “inactive” in each case. Also, the molecule was classed as inactive in [7].

Regarding `O=C1NC(=O)C(c2ccccc2)(c2ccccc2)N1`, the Potency entry in [5], in [6], in experiment [8], in [9], in [10] and in experiment [1] was “inactive” in each case. Moreover, the Potency entry in experiment [2], in [3] and in [4] was “inactive” throughout. For the same molecule, the molecule was classed as inactive in experiment [7].

In the case of `CCCCC1C(=O)N(c2ccccc2)N(c2ccccc2)C1=O`, the Potency entry in [5], in experiment [6], in experiment [8], in experiment [9], in [10] and in experiment [1] was “inactive” each time. Also, the Potency result in [2], in experiment [3] and in experiment [4] was “inactive” in each case. Further, in experiment [7], the outcome was inactive.

Consider `CC(=O)c1ccc(S(=O)(=O)NC(=O)NC2CCCCC2)cc1`, for which the Potency entry in experiment [5], in experiment [6], in experiment [8], in experiment [9], in [10] and in [1] was “inactive” throughout. In addition, the Potency entry in experiment [2], in experiment [3] and in experiment [4] was “inactive” each time. For the same molecule, in experiment [7], the outcome was inactive.

For the molecule `O=c1c(-c2ccc(O)cc2)coc2cc(O)ccc12`, the Potency result in experiment [5], in experiment [6], in [8], in experiment [9], in experiment [10] and in experiment [1] was “inactive” in each case. The Potency entry in experiment [3] and in experiment [4] was “inactive” throughout. Besides, the molecule was called inactive in experiment [7].

For the molecule `O=C(O)Cc1cccc2ccccc12`, the Potency entry in [5], in experiment [6], in experiment [8], in experiment [9], in experiment [10] and in experiment [1] was “inactive” each time. Moreover, the Potency entry in experiment [2], in experiment [3] and in experiment [4] was “inactive” each time. Moreover, the outcome in [7] was inactive.

Consider `CC/C(=C(\c1ccccc1)c1ccc(OCCN(C)C)cc1)c1ccccc1`, for which the Potency in experiment [5], in [6], in experiment [8], in experiment [9], in experiment [10] and in [1] was 50.1 µM (active) each time. In addition, the Potency in experiment [2] was 50.1 µM (active); in [3], 50.1 µM (active); in [4], 39.8 µM (active).

On to `O=c1cc(-c2ccc(O)cc2)oc2cc(O)cc(O)c12`, for which the Potency entry in [3] is “inactive”.

Turning to `CC1=C(/C=C/C(C)=C/C=C/C(C)=C/C(=O)Nc2ccc(O)cc2)C(C)(C)CCC1`, the Potency in [5] was 50.1 µM (active); in experiment [6], 50.1 µM (active); in experiment [8] it was 50.1 µM (active); in experiment [9] it was 39.8 µM (active); in [10] it was 50.1 µM (active); in [1] it was 50.1 µM (active). In addition, the Potency in experiment [2] is 39.8 µM (active); in experiment [3] it was 50.1 µM (active); in experiment [4], 63.1 µM (active).

In the case of `CCCNC(=O)NS(=O)(=O)c1ccc(Cl)cc1`, the Potency result in experiment [5], in experiment [6], in [8], in experiment [9], in experiment [10] and in [1] was “inactive” in each case. Further, the Potency entry in experiment [2], in experiment [3] and in experiment [4] was “inactive” in each case. In [7], the result was inactive.

Values taken from PubChem BioAssay (NCATS).
